From PubChem
Sampled rows, rich in hits. Any-hit rate of the full collection: about 3.9%.
TWEAK-Fn14 inh: inhibitors of TWEAK-Fn14 signaling, primary screen, luciferase reporter cells, uHTS; TWEAK-stimulated Fn14 reporter cells, luciferase luminescence, 8 h; inhibition, % at 10 µM; actives 2% (n = 360,000); AID 1159606, 2016; in the data active = inhibition above about 50%
CF NFkB inh: inhibitors of PAF-induced NF-kB signaling, primary screen, cell-based, GFP fluorescence, uHTS | KKLEB NF-kB-GFP reporter, GFP fluorescence overnight | inhibition, % at 5 µM | actives 0.86% (n = 360,000) | AID 588850, 2011;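 active = at least 50% inhibition at 5 µM, scaled per plate between neutral and stimulator controls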;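 note: PAF is a Pseudomonas aeruginosa culture filtrate used as stimulus; plate controls were PAF-stimulated DMSO wells for no effect and unstimulated DMSO wells for full effect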
HIF-2a inh: HIF-2a reporter inhibitors, primary screen, luminescence, 786-0 RCC cells; 786-0 RCC cells HIF-2a reporter, luciferase luminescence, overnight; inhibition, % at 18.8 µM; actives 0.72% (n = 360,000);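 active = inhibition of the luminescence signal of 40% or more relative to plate controls, in a single-dose primary screen at 18.75 µM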
Peg3 promoter: Peg3 promoter-driven luciferase inhibitors, primary screen, cell-based, HeLa, luciferase luminescence; HeLa PEG-Prom luciferase reporter, overnight; actives 1.7% (n = 360,000); AID 588405, 2011; inhibition, % at 20 µM;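 active = inhibition of at least 50% at 20 µM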
TROY signal inh: inhibitors of TROY-driven NF-kB signaling, primary screen, Q293 LMP1-TROYcd cells, NF-kB luciferase, uHTS; Q293 LMP1-TROYcd NF-kB luciferase reporter, 4 h; inhibition, % at 10 µM; actives 0.98% (n = 360,000);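 active = compounds whose plate-normalised and pattern-corrected inhibition of the luciferase reporter signal at the single screening dose is 50% or more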
KKLEB cytotox: cytotoxicity in KKLEB CF airway cells, primary screen, cytotoxicity control for CF NF-kB inhibitor project, cell-based, uHTS, fluorescence assay plates | activity change (cytotoxicity), % at 5 µM | KKLEB CF airway cells viability, ATPlite luminescence, overnight; active compounds read low; cells stimulated with P. aeruginosa culture filtrate | actives 0.36% (n = 360,000);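 active = corrected activity change at or below -50% at 5 µM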
An asterisk follows results filed as active; · = not tested or not shown.

SMILES	TWEAK-Fn14 inh	CF NFkB inh	HIF-2a inh	Peg3 promoter	TROY signal inh	KKLEB cytotox
Cn1nnnc1SCc1csc(Nc2ccccc2)n1	4	-12	-150	-167	-11	-2
Cc1ccc(NC(=O)c2nnn(-c3ccc4c(c3)OCCO4)c2N)cc1	1	4	-317	-364	-14	7
O=[N+]([O-])/C=C/c1cn(Cc2ccc(F)cc2)c2ccccc12	19	-2	22	53*	7	-3
COC(=O)c1ccccc1NC(=S)NC(=O)c1cccc2ccccc12	60*	4	8	-1	27	-6
Cn1c(=N)n(CC(=O)c2ccc(Cl)c(Cl)c2)c2ccccc21	85*	-28	-62	81*	20	-33
CCOC(=O)c1c(-c2ccc(C)o2)csc1NC(=O)CSc1ncn[nH]1	-11	34	16	11	4	10
O=Cc1ccc(OCc2ccc3ccccc3c2)cc1	-6	3	-218	-258	-18	-10
O=C1N/C(=C/c2ccc(N3CCCC3)cc2)C(=O)N1c1ccccc1	-34	-13	-165	-155	-56	-5
Cc1ccc(Cc2c(-c3ccco3)nc3c4ccccc4ccn23)cc1	81*	12	-90	-174	47	-36
Cc1ccccc1CN(C)CCS(=O)(=O)c1cc(Cl)ccc1Cl	65*	26	24	11	3	-21
Cc1ccc(-c2csc3nc4c5ccccc5c(NCCCN(C)C)nn4c(=O)c23)cc1	-2	11	-8	109*	7	-60*
C#CC1(O)CCC2C3CCC4=Cc5oncc5CC4(C)C3CCC21C (configuration not stated)	-33	19	14	34	31	-5
Cc1ccc(-c2cc(-c3ccccc3)c(C#N)c(Br)n2)cc1	-18	4	11	6	-34	-5
COc1ccc(CC(N)c2csc(NC(=O)NCCc3ccccc3)n2)cc1 (configuration not stated)	-23	13	8	58*	19	-14
CNC(=O)c1ccsc1NC(=O)c1ccc(S(=O)(=O)N2CCCc3ccccc32)cc1	76*	34	21	55*	48	-3
Cn1nc(C(=O)NCCc2ccc3c(c2)OCCO3)c2ccccc2c1=O	10	-20	-25	0	-7	-1
CCCCCCCC[n+]1cccc(C(=O)N(CC)CC)c1	18	7	18	14	4	-5
Cc1c(Cl)cccc1NC(=S)NCCc1ccc(F)cc1	71*	8	-5	16	-2	3
COc1ccc(-c2csc3ncn(Cc4ccccc4)c(=O)c23)cc1	91*	17	26	30	-7	-18
COc1ccc(C(=O)NN(C)c2nc(C(F)(F)F)nc3ccccc23)cc1	52*	75*	36	2	55*	-8
CNC(=O)/C(C#N)=c1\s/c(=C/C(=O)OC)c(=O)n1-c1ccccc1	-9	-1	32	-14	9	-1
C[C@@H]1C[C@H]2[C@@H]3C[C@H](F)C4=CC(=O)C=C[C@]4(C)[C@@]3(Cl)[C@@H](O)C[C@]2(C)[C@H]1C(=O)COC(=O)C(C)(C)C	-13	69*	22	6	16	4
CC(=O)NC1=NN(C(C)=O)C(C)(c2ccccn2)S1 (configuration not stated)	-5	-34	12	0	-2	9
CCOC(=O)CC1(C)Sc2ccccc2N1S(=O)(=O)c1ccc(C)cc1 (configuration not stated)	·	·	13	·	·	·
O=C(Cc1nnc(NC(=O)c2ccccc2)s1)N/N=C\c1ccc(O)c(O)c1	8	9	17	7	-9	-2
CCOc1ccc(-c2nc(CSCC(=O)N3CCN(c4cccc(OC)c4)CC3)c(C)o2)cc1	59*	-7	-12	1	53*	3
COc1ccc(-c2cc(-c3cccnc3)c(C#N)c(N)n2)cc1	-17	2	9	5	7	-4
